Bioassay records from PubChem.
HCV inh – qHTS Assay for Inhibitors of Hepatitis C Virus (HCV); Huh7.5.1 HCVcc-Cre infection, luciferase reporter, 44 h; Potency, µM (titrated, usually from 41.8 µM), for inactives: at the top dose activity change, negative = inhibition, most hits filed as inhibitors; 340,000 compounds, 3.4% hits; AID 651820, 2012; further: potency means the concentration at half of the fitted maximal effect
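Compounds are dispensed onto cells plated 4 h earlier at 1,000 per well, with HCVcc-Cre virus (about 0.5 moi) added next. Following 44 h of culture, luminescent signal is measured for 15 sec after 15 min with substrate at room temperature.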
Sm TGR block – qHTS Assay for the Inhibitors of Schistosoma Mansoni Peroxiredoxins; 360,000 compounds, 3% hits; purified TGR, DTNB reduction, TNB absorbance 405 nm; Schistosoma mansoni thioredoxin glutathione reductase (TGR), Q962Y6; Potency, µM (series often up to 114 µM), without a hit: top-dose activity change, negative = inhibition, usual class: inhibitors; further: potency means the concentration at half of the fitted maximal effect; nearly all actives have a fitted effect of over 60% in size
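TGR 20 nM + NADPH 100 uM (dispensed conc.), cpd preinc 15 min RT; start with NADPH (500 uM addition) then DTNB (15 mM addition). Kinetic TNB absorbance, 405 nm filter. Four-parameter Hill fit across titration.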
FMDV inh – High Throughput Screening for Foot and Mouth Disease Virus Antivirals; FMDV antiviral cell-based qHTS; Potency, µM (highest dose often 57.9 µM), for the others: top-dose activity change, negative = inhibition, actives largely listed as inhibitors; 410,000 compounds, 1.2% hits; AID 1159524, 2015; calls by dose curve; tested in HEK293T cells; further: read-out not given here; potency means the concentration at half of the fitted maximal effect; nearly all actives have a fitted effect of over 45% in size
Vaccinia Venus – qHTS for Stage-Specific Inhibitors of Vaccinia Orthopoxvirus: Venus Reporter Primary qHTS | 330,000 compounds, 0.46% hits | Potency, µM (top dose mostly 36.5 µM), without a hit: at the top dose activity change, negative = inhibition, most hits filed as inhibitors | AID 720580, 2013 | Vaccinia virus Venus reporter expression, fluorescence; calls by dose curve; tested in A549 cells; further: potency means the concentration at half of the fitted maximal effect; nearly all actives have a fitted effect of over 30% in size
HCMV inh – qHTS Assay for inhibitors of the human cytomegalovirus (HCMV); HFF cells, HCMV-luciferase reporter, 72 h; stronger effect = lower value; AID 1259415, 2018; 410,000 compounds, 4.5% hits; activity change, negative = inhibition, % at 57.5 µM; in the data active means activity change below about -60%; inconclusive means no clear call, values can overlap the other calls; inactive means above about -39%
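HFF cells seeded 16 h at 37C, treated with compounds, infected with luciferase-reporter HCMV at MOI 1 PFU/cell; luciferase read at 72 h post infection, normalized to buffer-only and Salinomycin controls.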
VACV mCherry inh – qHTS for Stage-Specific Inhibitors of Vaccinia Orthopoxvirus: mCherry Reporter Primary qHTS | Potency, µM (top dose mostly 36.5 µM), for the others: top-dose activity change, negative = inhibition, usual class: inhibitors | Vaccinia virus mCherry reporter infection, fluorescence | 310,000 compounds, 0.63% hits; calls by dose curve; tested in A549 cells; further: potency means the concentration at half of the fitted maximal effect; nearly all actives have a fitted effect of over 35% in size
* = called active by the depositor; i = inactive; u = inconclusive; x = no result given; [ ] = dose if it differs, or a comment. This is a sample that favours compounds with a hit; in the whole collection about 9.3% have one here. Unless noted, the call rests on the fitted dose curve; in most records, active means well fitted curve in the direction sought with a large enough effect; inconclusive means small, poorly fitted or top-dose-only effect, or another doubt; inactive means no such curve, though single readings can be large; an effect the other way counts as inactive or inconclusive. On the % scale 0 is the no-effect control and ±100 the full control effect.

SMILES	HCV inh	Sm TGR block	FMDV inh	Vaccinia Venus	HCMV inh	VACV mCherry inh
Cc1ccc(NS(=O)(=O)c2ccc(-c3cc(C)no3)cc2)c(C)c1	x	11.8%	-27.2%	-27.6%	-65.1*	-23.1%
CCCCCCCNC(=O)C1(CC2CC(c3ccccc3)=NO2)CCNCC1 (stereo not given)	10µM*	u	-5.5%	u	4.6	-14.0%
O=C(Nc1ccccc1C(=O)Nc1ccccc1C(=O)O)c1ccccc1	-28.0%	-1.7%	0.0%	-10.9%	-60.2*	-18.9%
CCOC(=O)c1c(/N=C/N(C)C)sc(/C=N/Nc2ccccc2)c1-c1ccccc1	u	-5.7%	-19.2%	x	2.5	x
CCCCC(CCC(=O)O)(C(=O)OCC)c1csc(Nc2ccccc2)n1 (stereo not given)	-6.2%	-28.8%	-19.9%	-5.5%	x	i
COc1ccccc1CNC(=O)C/C(C)=N/NC(=O)Cc1ccc(OC)c(OC)c1	26.4%	-8.6%	-22.7%	-7.8%	-65.6*	i
NC(=O)C1C(=O)c2ccccc2C1(C[N+](=O)[O-])c1ccccc1 (stereo not given)	-1.1%	x	-1.9%	-0.4%	-101.1*	i
COc1ccccc1N=c1scc(-c2ccc3c(c2)NC(=O)CO3)n1CC1CCCO1 (stereo not given)	u	0.7%	35.5µM*	-29.1%	u	x
COc1ccc(-c2cc(C(=O)N3CCN(C(c4ccccc4)c4ccccc4)CC3)no2)cc1OC	u	4.8%	-23.9%	x	5.9	x
COc1ccc(-c2nc(SCc3ccc(C#N)cc3)[nH]c(=O)c2C#N)cc1	16.9%	6.3%	4.9%	x	-20.9	x
O=C(Nc1ccc(N2CCN(C(=O)c3ccccc3)CC2)c(Cl)c1)c1ccc(Br)o1	u	-23.4%	-26.9%	x	-67.5*	x
COCCn1nnnc1C(c1cc2cc(OC)c(OC)cc2[nH]c1=O)N1CCN(c2ccc(O)cc2)CC1 (stereo not given)	-1.9%	11.4%	-4.7%	-8.6%	13.1	-6.1%
CCOc1ccc(Br)cc1S(=O)(=O)Nc1ccc(C(=O)OCC(=O)Nc2ccc(C#N)cc2)cc1	11.3%	x	46.8%	x	-21.0	x
COc1ccc(S(=O)(=O)N2CCCCCC2)cc1NC(=O)CN1C(=O)NC(C)(c2ccc(C)cc2)C1=O (stereo not given)	u	u	-5.4%	-21.4%	-0.4	-26.0%
CCCN(CCC)CC(O)Cn1cc(/C=C/C(=O)c2ccc(Br)cc2)c2ccccc21 (stereo not given)	x	22.6%	-4.6%	-14.9%	-14.2	-24.8%
Cc1cn2c(=O)cc(COc3ccc(Cl)cc3)nc2s1	x	5.7%	-8.7%	-16.6%	6.0	-9.6%
Cc1oc(-c2ccccc2F)nc1CS(=O)CC(=O)NC1CCCC1 (stereo not given)	-0.4%	14.1µM*	25.4%	-2.6%	-25.2	-7.4%
CCN1C(=O)[C@@H]2[C@@H](c3ccc(-c4ccc5c(c4)OCO5)c(OC)c3)N3CCCC[C@@]3(C(=O)OC)[C@@H]2C1=O	-0.2%	-16.0%	-22.7%	-16.9%	-12.1	i
S=C(Nc1ccc(Br)cc1Cl)N1CCCC1	23.7%	4.6%	51.1%	-13.9%	65.7	i
Cc1c(C(=O)Nc2ccc(OC(F)(F)F)cc2)sc2nc3n(c(=O)c12)CCC3	-17.8%	-3.7%	u	-26.8%	u	x
CCC(=O)Nc1ccc(-c2csc(NNC(C)=O)n2)cc1	10.4%	u	-6.7%	-12.3%	105.9	i
Cc1cc(C(=O)Nc2c(C)nn(Cc3ccccc3Cl)c2C)no1	5.4%	10.6%	-2.2%	x	-7.4	x
Cc1ncc(CO)c(/C=N/NC(=S)Nc2ccc(Cl)c(Cl)c2)c1O	14.1µM*	-23.7%	-9.9%	-17.4%	7.5	-19.2%
O=C(NCc1cccnc1)/C(=C/c1ccc(-c2cccc(C(F)(F)F)c2)o1)NC(=O)c1ccccc1	1.6%	2.4%	-21.3%	-23.1%	-6.5	-24.5%
O=C(Cn1c(CO)nc2ccccc21)NCc1ccc2c(c1)OCO2	u	5.0%	-9.0%	-5.8%	-18.4	-15.4%
SMILES	HCV inh	Sm TGR block	FMDV inh	Vaccinia Venus	HCMV inh	VACV mCherry inh
COc1ccc(NC(=O)CSc2ccc(-c3ccccn3)nn2)cc1OC	2.5%	-11.5%	-9.5%	-2.8%	1.0	-7.8%
O=C1Nc2cc(C(=O)NCCCN3CCCC3)ccc2S/C1=C/c1ccccc1F	u	11.4%	-18.3%	x	-36.9	x
Cc1cccc[n+]1CC(=O)c1ccc([N+](=O)[O-])cc1	u	x	-6.7%	-4.7%	-86.8*	-20.6%
COc1ccccc1N1CCN(C(=O)CCCn2c(=S)[nH]c3ccccc3c2=O)CC1	x	x	25.1µM*	u	-14.5	u
N#Cc1ncc(C(F)(F)F)cc1Sc1ccc(N)cc1	-27.4%	-2.7%	u	-12.4%	1.6	x
Cc1[nH]c(SCC(=O)Nc2cc(S(C)(=O)=O)ccc2Cl)nc1Cc1ccccc1	u	3.55µM*	-13.8%	x	-17.8	x
Cc1ccc(CNC(=O)c2cc3c(s2)-c2ccc(Cl)cc2SC3)cc1	x	-2.8%	21.7%	-11.0%	-5.5	-6.2%
Cc1ccc(NC(=O)N2CCN(Cc3ccc4c(c3)OCO4)CC2)cc1	x	4.0%	-4.3%	-19.3%	3.8	-21.5%
COc1ccc(-c2cc(=O)[nH][nH]2)cc1OC	u	14.7%	-7.1%	x	-20.2	x
CCC1=Nc2cc(C(=O)NC3CCCC3)ccc2Sc2ccc(Br)cc21	x	-3.6%	-10.0%	-21.1%[7.34 µM]	u	-26.3%[7.34 µM]
O=c1c2ccccc2ccc2ccccc12	-4.3%	2.3%	7.0%	x	-104.0*	x
NCCCn1c(C(=O)c2cc(Cl)c(N)c(Cl)c2)c2ccccc2[n+]1[O-]	u	35.5µM*	0.2%	-8.2%	69.5	u
CN(Cc1cccs1)C(=O)CSc1nc(N)cc(N)n1	-3.5%	-7.1%	1.9%	-4.6%	28.4	9.0%
COc1cccc(-c2csc(N3CCN(C(=O)Nc4ccc(Cl)cc4)CC3)n2)c1	11.2µM*	0.0%	u	u	u	u
COc1ccccc1OCC(=O)Nc1ccc(S(=O)(=O)N(C)c2ccccc2)cc1	11.2µM*	5.2%	-11.6%	x	-2.2	x
C#CCNC(=O)C1=C[C@H](c2csc3ccccc23)C[C@H](OCCCCO)O1	25.0%	44.7µM*	-14.9%	-23.6%	-38.4	-20.0%
Cc1ccc(N=C(N)N=C(N)N)c(C)c1	7.7%	0.0%	-18.5%	-11.1%	u	-9.4%
Cc1ccc(S(=O)(=O)Nc2ccc(Br)cc2C(NCC(=O)O)c2ccccc2)cc1 (stereo not given)	-24.3%	0.3%	-19.4%	-10.2%	-0.9	i
